This is an account of results in PubChem BioAssay AID2101 (National Center for Advancing Translational Sciences (NCATS), 2009).

Structures are written as SMILES. In all, about 330,000 compounds went through this assay and about 300 (0.091%) were called active. Roughly 4% stayed inconclusive and do not appear here. Calls follow the shape of the dose curve; as a rule, active = well fitted inhibition curve with a large enough effect; inconclusive = small, poorly fitted or top-dose-only effect, or effect the other way, or another doubt; inactive = no such curve, though single readings can be large or run the other way. The sample as a whole holds a higher share of actives than the screen did.
Potency is read from the fitted curve at half-maximal effect.

In this experiment the target is Lysosomal acid glucosylceramidase (Homo sapiens) (UniProt P04062). Description: qHTS Assay for Inhibitors and Activators of N370S glucocerebrosidase as a Potential Chaperone Treatment of Gaucher Disease.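 As to activity change, negative = inhibition: 0% = full enzyme activity and -100% = no enzyme basal.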 The note with it: N370S GC spleen homogenate, 4MU-glucoside fluorescence; series mostly up to 59.4 µM; activity change, negative = inhibition: at the top concentration. The source says:
NIH Chemical Genomics Center [NCGC]
NIH Molecular Libraries Probe Production Centers Network [MLPCN]
Assay Submitter (PI): Wei Zheng
Glucocerebrosidase (GC) catalyzes the hydrolysis of beta-glucocerebroside to glucose and ceramide in lysosomes. Mutations in the glucocerebrosidase gene result in Gaucher disease, an autosomal recessive lysosomal storage disorder. Many of the mutations encountered in patients with Gaucher disease are missense alterations that may cause misfolding, decreased stability and/or mistrafficking of this lysosomal protein. […] These inhibitors include iminosugar analogs and three non-iminosugar inhibitors identified from a previous HTS of 62,000 compounds with the wild type recombinant enzyme. However, the enhancement of enzyme activity by the chaperone action of an enzyme inhibitor must be balanced against the direct inhibition of the enzyme. An enzyme activator could also function as a chaperone by binding to the enzyme and helping to correct its misfolding and mistrafficking. While activators for GC have not yet been identified, they may have better therapeutic potential than inhibitors. Therefore the discovery and development of chemical activators may provide a new strategy for the chaperone therapy.
We have optimized a new assay using N370S mutant GC derived from the spleen of a Gaucher patient. […] In addition, the MLPCN compound library has expanded, which increases the chance of finding new and better probes.
NCGC Assay Protocol Summary:
This is a fluorogenic enzyme assay with 4-methylumbelliferyl-beta-D-glucopyranoside as the substrate and N370S glucocerebrosidase from human spleen homogenate as the enzyme preparation. Upon the hydrolysis of this fluorogenic substrate, the resulting product, […] which can be detected by a standard fluorescence plate reader. Data were normalized to the controls for basal activity (without enzyme) and 100% activity (with enzyme). The AC50 values were determined from concentration-response data modeled with the standard Hill equation.
Assay buffer: 50 mM citric acid (titrated with potassium phosphate to pH 5.0), 100 mM potassium chloride, 10 mM sodium chloride, 1 mM magnesium chloride, 0.01% Tween-20.
1536-well assay protocol:
(1) Add 2 ul/well of spleen homogenate (27 ug final)
(2) Add 23 nL compounds in DMSO solution. The final titration was 0.5 nM to 58 uM.
(3) Add 2 ul of substrate (1 mM final)
(4) Incubate at 37C for 40 min.
(5) Add 2 ul stop solution (1M NaOH and 1M Glycine mixture, pH 10)
(6) Detect the assay plate in a ViewLux plate reader (PerkinElmer) with Ex=365 nm and Em=440nm.
Keywords: Glucocerebrosidase, beta-glucosidase, Gaucher Disease, pharmacological chaperone, chaperone therapy, high throughput screening, glucocerebrosidase inhibitor, MLSMR, MLSCN, NIH Roadmap, qHTS and NCGC
As for `CCCCn1c(N)c(N(CCC(C)C)C(=O)COC(=O)c2ccc(CC)cc2)c(=O)[nH]c1=O`, the “activity change, negative = inhibition” value is -8.39% (inactive).

Take `C=C1CCN(C(CC(C)C)C(=O)NCc2cc(OC)c(OC)c(OC)c2)S(=O)(=O)c2ccccc21` (stereo unspecified): the “activity change, negative = inhibition” value was -17% (inactive). Regarding `Cc1ccc(-n2nc(C)c(C(=O)O)c2-n2cccc2)cc1`, the “activity change, negative = inhibition” value is -10.4% (inactive). In the case of `O=C(CCNS(=O)(=O)c1ccccc1)NCCCc1ccccc1`, the “activity change, negative = inhibition” value was -3.56% (inactive). In the case of `BrC1C(Br)C(Br)C(Br)C(Br)C1Br` (stereo unspecified), the “activity change, negative = inhibition” value is 7.49% (inactive). Turning to `C1CCC2OC2C1` (stereo unspecified), the “activity change, negative = inhibition” value is 4.47% (inactive). Turning to `CN1CCN(S(=O)(=O)c2ccc(N3CCN(c4ccccc4O)CC3)c([N+](=O)[O-])c2)CC1`, the “activity change, negative = inhibition” value is -19% (inactive). Consider `Cc1nnc(NC(=O)c2ccc3nccnc3c2)s1`, for which the “activity change, negative = inhibition” value was -1.49% (inactive). Still for that read-out and setting: under `CC(=O)N1CCOc2ccc(S(=O)(=O)N3CCN(c4cccc(C(F)(F)F)c4)CC3)cc21` stands -3.52% (inactive); under `COc1cccc(CC(=O)N2CCc3nc(COc4ccccc4)c4c(c3C2)CO[C@@H](C)C4)c1`, 3.29% [at 12.8 µM] (inactive); under `O=C(NCCc1ccc(F)cc1)c1ccc(S(=O)(=O)N2CCCCC2)cc1`, 1.39% (inactive).

Consider `CO[C@@]12[C@@H](COC(N)=O)C3=C(C(=O)C(C)=C(N)C3=O)N1C[C@@H]1N[C@@H]12`, for which the “activity change, negative = inhibition” value is -3.21% (inactive).

Turning to `Cc1ccc(C(CC(=O)O)NC(=O)c2ccc(S(=O)(=O)N3CCCC3)cc2)cc1` (stereo unspecified), the “activity change, negative = inhibition” value is -0.149% (inactive). Consider `C=CCOC(=O)C(C(C)=O)C(NC(=O)OC)c1ccccc1` (stereo unspecified), for which the activity change, negative = inhibition was -15.4% [at 12.8 µM] (inactive).

For the molecule `C=CCC1CCC(=O)N2CCCC12` (stereo unspecified), the activity change, negative = inhibition is -6.15% [at 136 µM] (inactive). Same read-out and setting: then `COC(=O)C(C(=O)OC)[C@@H]1CCCC(=O)C1`, with 8.05% [at 12.8 µM] (inactive); and `Cc1cccc(CNc2ccnc(-c3cccnc3)n2)c1`, with 4% (inactive); and `COC(=O)c1sc(NC(=O)COC(=O)C2CCC2)c(C(=O)OC)c1C`, with -10.4% (inactive). Same read-out and setting: under `COC(=O)NC(c1ccccc1)[C@]1(C(C)=O)CCCC1=O` (stereo partly specified) stands 0.29% [at 12.8 µM] (inactive). Turning to `O=C(COc1ccccc1O)NC1CCCC1`, the “activity change, negative = inhibition” value is -4.6% (inactive). As to `COc1ccc2c(c1)O[C@@H](c1ccc3c(c1)OCO3)[C@H](OC(=O)NCCc1ccc(OC)c(OC)c1)C2=O`, the “activity change, negative = inhibition” value was 1.5% (inactive). In the case of `O=C(c1cnccn1)N1CCC2(CCN(Cc3cc(C(F)(F)F)cc(C(F)(F)F)c3)CC2)CC1`, the “activity change, negative = inhibition” value was -12.7% (inactive). In the case of `C=CCN1C(=O)c2ccc(C(=O)N3CCC(C(=O)OCC)CC3)cc2C1=O`, the “activity change, negative = inhibition” value is -1.64% (inactive). In the case of `COc1cc2c(cc1OC)CN(C(C)C(=O)Nc1cccc(S(=O)(=O)N3CCOCC3)c1)CC2` (stereo unspecified), the “activity change, negative = inhibition” value is -1.61% (inactive). On the same count and under the same terms, under `Nc1nc2c(ncn2[C@@H]2O[C@H](COP(=O)(O)OP(=O)(O)OP(=O)(O)O)[C@@H](O)C2O)c(=O)[nH]1` (stereo partly specified) stands 9.3% (inactive). Take `Cc1ccccc1CN1C(=O)c2ccccc2Sc2ccc(C(=O)NCCCN3CCOCC3)cc21`: the Potency was 11.2 µM (active). `CCOc1ccc(N(CC(=O)NCCc2ccc(F)cc2)S(=O)(=O)c2ccccc2)cc1`: the “activity change, negative = inhibition” value was -4.73% (inactive). `CCC(=O)OCCNc1nc(-c2ccccc2)nc2ccccc12`: the Potency is 2 µM (active).

For `CC(=O)c1ccc(N2CCN(C(=O)c3ccc(Cl)c(S(=O)(=O)NC4CC4)c3)CC2)c(F)c1`, the “activity change, negative = inhibition” value was -16.3% (inactive). Same read-out and setting: then `Oc1ccc(O)c2c(O)cccc12`, with -3.42% (inactive); and `Cc1ccc(C)c(NC(=O)CN(C)C(=O)c2ccc3ncsc3c2)c1`, with -14.8% (inactive); and `CSc1ccccc1NC(=O)COC(=O)CCCOc1ccc(C)cc1`, with -19.4% (inactive). Same read-out and setting: then `CC1CCCC(NC(=O)c2cc(-c3ccncc3)nc3ccccc23)C1C` (stereo unspecified), with -3.85% (inactive). For `CC/C=C/C/C=C/C/C=C/CCCCCCCC(=O)OCC`, the “activity change, negative = inhibition” value is -5.39% (inactive). For `Cc1ccc(NC(=O)CCC(=O)N2CCC(c3ccccc3)=N2)cc1S(=O)(=O)N1CCCCC1`, the “activity change, negative = inhibition” value is 2.1% (inactive). For `CCOc1[nH]n(-c2ccc(Cl)cc2)c(=O)c1C=Nc1ccc(O)cc1`, the “activity change, negative = inhibition” value is -12.7% (inactive).

With `COc1ccc(N(CC(=O)NC2CCCCCCC2)S(=O)(=O)c2c(C)nn(C)c2C)cc1`, the “activity change, negative = inhibition” value is 1.78% (inactive). In the case of `COc1cccc(-c2cc(=O)c3cc(NC(=O)c4ccc(C)cc4)ccc3[nH]2)c1`, the activity change, negative = inhibition was 3.29% [at 89.1 µM] (inactive). `C[C@H]1CC[C@H](C(=O)O)N[C@@H]1c1ccc(C#Cc2ccccc2)cc1`: the activity change, negative = inhibition was 5.48% [at 12.8 µM] (inactive). Regarding `COC(=O)C(CC(C)C)NS(=O)(=O)c1cc(Br)ccc1Br` (stereo unspecified), the “activity change, negative = inhibition” value is -1.26% (inactive). On the same count and under the same terms, under `Fc1ccc(Cl)cc1-c1nc(Nc2ccncc2)c2nccnc2n1` stands -3.89% (inactive); under `CCCC[C@H]1C(=O)N(c2ccccc2)N(c2ccc(O)cc2)C1=O`, 11.4% [at 21.6 µM] (inactive). As to `N#Cc1cc2[nH]c(=O)c(=O)[nH]c2cc1[N+](=O)[O-]`, the Potency is 22.4 µM (active). In the case of `COC(=O)C1(Cc2ccccc2)C=C2C(=C(C)C(=O)C2C)CN1` (stereo unspecified), the “activity change, negative = inhibition” value is -2.63% (inactive). Regarding `CCOC(=O)Cc1csc(SCC(=O)Nc2ccc(C)cc2F)n1`, the “activity change, negative = inhibition” value was -2.81% (inactive). For the molecule `CC[C@H](C)[C@H](NC(=O)[C@@H](N)CCC(=O)O)C(=O)N[C@@H](CC(C)C)C(=O)N[C@@H](CC(=O)O)C(=O)N[C@H](C(=O)N1CCC[C@H]1C(=O)N[C@@H](CO)C(=O)N[C@H](C(=O)O)[C@@H](C)O)C(C)C`, the “activity change, negative = inhibition” value was -6.74% (inactive). As for `CCCN(c1ccc(C(C)C)cc1)S(=O)(=O)c1c(C)[nH]c(=O)[nH]c1=O`, the “activity change, negative = inhibition” value was -1.77% (inactive). Take `CC(=O)CC(C)C`: the “activity change, negative = inhibition” value was 4.41% (inactive).

With `COc1cccc(N(CC(=O)NC2CCCCCC2)S(=O)(=O)c2ccccc2)c1`, the “activity change, negative = inhibition” value was -0.1% (inactive).

For `COc1ccc2[nH]cc(CCNc3ncnc4ccc(-c5ccc(C(=O)N(C)C)cc5)cc34)c2c1`, the “activity change, negative = inhibition” value was -20.6% (inactive).

In the case of `N#CCC(=O)Nc1ccc(C(=O)OCC(=O)Nc2sc3c(c2C#N)CCCC3)cc1`, the “activity change, negative = inhibition” value was -1.92% (inactive).

In the case of `CN1CCc2nc(-c3ccccc3)c(-c3ccccc3)cc2C1`, the activity change, negative = inhibition is -2.21% [at 12.8 µM] (inactive). Consider `Cc1ccc(C)c(NC(=O)C(c2ccccc2)N2CCN(CC(=O)NC3CC3)CC2)c1` (stereo unspecified), for which the “activity change, negative = inhibition” value was -6.58% (inactive). `CCN(CC)/[N+]([O-])=N/Oc1cc(O/[N+]([O-])=N/N2CCCC2CO)c([N+](=O)[O-])cc1[N+](=O)[O-]` (stereo unspecified): the “activity change, negative = inhibition” value is -2.99% (inactive).

Regarding `CN(CC(=O)NC(=O)Nc1ccccc1F)Cc1ccccc1`, the “activity change, negative = inhibition” value is -12.4% (inactive).

As to `CCOc1ccc(N(CC(=O)Nc2cccc(OC)c2)S(C)(=O)=O)cc1`, the “activity change, negative = inhibition” value is 2.19% (inactive).

Take `O=[N+]([O-])c1ccc(N=Cc2c(O)ccc3ccccc23)cc1`: the “activity change, negative = inhibition” value was 1.71% (inactive).

With `C/C=C(\C)C(=O)OC1C(OC(=O)C2(C)OC2C)c2cc3ccc(=O)oc3cc2OC1(C)C` (stereo unspecified), the “activity change, negative = inhibition” value is 3.71% (inactive). For the molecule `CCOc1ccc(N(CC(=O)NC2CCCCCC2)S(=O)(=O)c2c(C)[nH]c(=O)[nH]c2=O)cc1`, the Potency was 2.51 µM (active). Take `O=c1cc(-c2ccc(O)cc2)oc2c([C@@H]3O[C@H](CO)[C@@H](O)[C@H](O)[C@H]3O)c(O)cc(O)c12`: the “activity change, negative = inhibition” value was -9.49% (inactive).

Take `CCOc1ccc(N(CC(=O)Nc2ccccc2F)S(=O)(=O)c2c(C)[nH]c(=O)[nH]c2=O)cc1`: the Potency is 3.16 µM (active). As to `CC(Nc1oc(-c2ccccc2)nc1-c1ccccc1)c1ccccc1` (stereo unspecified), the activity change, negative = inhibition entry is “inactive”. Still for that read-out and setting: then `Cn1nc(C(=O)OCC(=O)N(Cc2ccccc2)C(C)(C)C)c2ccccc2c1=O`, with -0.388% (inactive); and `Cc1nc2cc(-c3ccc(F)cc3)nn2c(N2CCOCC2)c1C`, with 3.61% (inactive); and `Cc1ccccc1Nc1nc(N)nc(COC(=O)CCC(=O)c2ccc(F)cc2)n1`, with -4.41% (inactive). For the molecule `CCOc1ccc(N(CC(=O)NCc2ccc(OC)cc2)S(=O)(=O)c2c(C)noc2C)cc1`, the “activity change, negative = inhibition” value was 5.25% (inactive).
